Data taken from PubChem BioAssay (NCATS).
“And” between values parts separate entries of the source, which are not always exact repeats. Identical values can stand only once. Inconclusive results are not listed. The source made the active and inactive calls. Unless noted, the call rests on the fitted dose curve; in most records, active means well fitted curve in the direction sought with a large enough effect; inconclusive means small, poorly fitted or top-dose-only effect, or another doubt; inactive means no such curve, though single readings can be large; an effect the other way counts as inactive or inconclusive.

Assays:
[1] = target: Glutathione peroxidase 1 (Homo sapiens) (UniProt P07203); assay: Primary qHTS Assay for Inhibitors of Recombinant Selenoprotein Glutathione Peroxidase 1 (GPX1) (AID 1845191); further: nearly all actives have a fitted effect of over 65% in size; on activity, negative = inhibition: on the % scale 0 is the no-effect control and ±100 the full control effect
Glutathione peroxidase 1 (Homo sapiens), sequence (P07203 whole entry, looked up): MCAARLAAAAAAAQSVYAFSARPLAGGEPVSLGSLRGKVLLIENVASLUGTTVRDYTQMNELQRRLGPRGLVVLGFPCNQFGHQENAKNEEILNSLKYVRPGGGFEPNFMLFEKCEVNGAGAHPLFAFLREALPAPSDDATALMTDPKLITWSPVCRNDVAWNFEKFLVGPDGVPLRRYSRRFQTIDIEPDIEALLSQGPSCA
Summary of the method: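 GR-coupled assay: compounds preincubated 30 min at room temperature with GPX1, then reaction started with CHP; final 10 nM GPX1, 1 mM GSH, 0.5 mM CHP, 0.5 mM NADPH, 100 nM GR, 0.01% BSA, pH 7.5 Tris buffer. NADPH fluorescence (340/450 nm) read at 0 and 15 min.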

[2] = target: Phospholipid hydroperoxide glutathione peroxidase GPX4 (Homo sapiens) (UniProt P36969); assay: Primary qHTS Assay for Inhibitors of Recombinant Selenoprotein Glutathione Peroxidase 4 (GPX4) (AID 1845192); further: nearly all actives have a fitted effect of over 65% in size; further: potency means the concentration at half of the fitted maximal effect
Phospholipid hydroperoxide glutathione peroxidase GPX4 (Homo sapiens), sequence (P36969 whole entry, looked up): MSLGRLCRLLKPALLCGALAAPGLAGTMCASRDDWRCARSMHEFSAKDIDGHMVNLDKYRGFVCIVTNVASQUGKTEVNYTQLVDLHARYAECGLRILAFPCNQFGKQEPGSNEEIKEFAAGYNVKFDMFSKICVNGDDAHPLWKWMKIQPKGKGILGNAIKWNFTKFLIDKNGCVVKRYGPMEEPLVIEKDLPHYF
Summary of the method: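 GR-coupled assay: recombinant GPX4 preincubated 30 min with compound at room temperature; final 200 nM GPX4, 1 mM GSH, 0.5 mM cumene hydroperoxide, 0.5 mM NADPH, 100 nM GR, 0.01% BSA, pH 7.5 Tris. NADPH fluorescence (340/450 nm) read at 0 and 15 min.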

[3] = qHTS drug screen for cell cycle checkpoint inhibitors in PARPi-resistant BRCA-mutant ovarian cancer cell lines. (AID 1963452; calls by dose curve); conditions: PEO1/OlaR viability, CellTiter-Glo luminescence, 96 h, stronger effect = lower value
Summary of the method: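 PEO1, PEO4 and PEO1/OlaR ovarian cancer cells, 600 per well, exposed 96 h at 37C to a dilution series. Viability read by CellTiter-Glo luminescence, normalized to DMSO and empty wells; activity summarized as Z-AUC.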

[4] = qHTS profiling for inhibitors of Plasmodium falciparum proliferation (AID 504749);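 further: 0% = DMSO vehicle and full inhibition = artemisinin control; nearly all actives have a fitted effect of over 60% in size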; conditions: P. falciparum in erythrocytes, SYBR Green DNA, 72 h, at 28.7 µM (top of the series)
Summary of the method: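 Readout was DNA-dye fluorescence from lysed cultures, ex 485/em 535 nm. Parasitized red cells had grown 72 h with compound; data scaled between 0.29 uM artemisinin and DMSO wells and corrected using vehicle-only plates.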

[5] = Cell Viability - BJ (AID 421; calls by dose curve;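 further: potency means the concentration at half of the fitted maximal effect; cells exposed to compound for 40 hours at 37 °C before readout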); conditions: BJ fibroblast viability, qHTS
Summary of the method: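 Normal human BJ foreskin fibroblasts, 1500/well in complete medium, treated 40 hr at 37 °C. Cellular ATP by CellTiter-Glo luminescence; normalized to DMSO and 100 uM tamoxifen, AC50 from Hill fit.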

[6] = Cell Viability - Jurkat (AID 426;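 active means dose-dependent loss of cell ATP signal giving a full or clear fitted curve, ranked by lower potency value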; further: potency means the concentration at half of the fitted maximal effect); conditions: qHTS
Summary of the method: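 Seed 5000 Jurkat E6-1 cells/well; add compound; incubate 40 hr at 37 °C; add CellTiter-Glo; wait 20 min at room temperature; read luminescence. Fit concentration-response with Hill equation for AC50.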

[7] = Cell Viability - Hek293 (AID 427;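 active means compounds whose dose-response curve shows a full or clear partial loss of cell viability, called from curve shape rather than a numeric limit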;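 further: potency means the concentration at half of the fitted maximal effect; cells exposed to compound for 40 hours at 37 °C before reading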); conditions: qHTS
Summary of the method: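 HEK293 cells in complete medium were exposed to compound for 40 hr at 37 °C, then cellular ATP was read by CellTiter-Glo luminescence. Data were normalized to DMSO (basal) and 100 uM tamoxifen (100% inhibition), and AC50 came from Hill fits.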

[8] = Cell Viability - MRC5 (AID 434; calls by dose curve;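 further: potency means the concentration at half of the fitted maximal effect; potency reflects cytotoxicity seen as loss of intracellular ATP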); conditions: MRC5 lung fibroblast viability, qHTS
Summary of the method: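 MRC5 normal human lung fibroblasts, 1500 cells/well, exposed to compound for 40 hr at 37 C. Cellular ATP was read by CellTiter-Glo luminescence; data normalized to DMSO and 100 uM tamoxifen, with AC50 from Hill fits.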

[9] = qHTS Assay for Identification of Small Molecule Inducers of Hypoxia Response (AID 2120; active means well fitted curve in the direction sought with a large enough effect in the signal ratio, with a control signal flat, not every such curve was filed as active; the % refers to the signal ratio; further: 0% is about no effect)
Summary of the method: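 Induction of beta-lactamase reporter activity was measured in CellSensor HRE-bla ME-180 cells after 17 h compound treatment at 37 degrees C, using CCF4 substrate and the 460nm/530nm emission ratio to derive AC50 values.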

[10] = qHTS assay for small molecule agonists of retinoid X receptor alpha signaling (AID 588544); conditions: HEK293T RXRa-UAS-bla, beta-lactamase reporter, 18 h; 530 nm emission
[11] = target: Thyroid hormone receptor beta (Homo sapiens) (UniProt P10828); assay: qHTS assay for small molecule agonists of thyroid hormone receptor beta signaling (AID 588545; calls by dose curve;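 further: 0% = DMSO only and 100% = 10 nM T3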)
Thyroid hormone receptor beta (Homo sapiens), sequence (P10828 whole entry, looked up): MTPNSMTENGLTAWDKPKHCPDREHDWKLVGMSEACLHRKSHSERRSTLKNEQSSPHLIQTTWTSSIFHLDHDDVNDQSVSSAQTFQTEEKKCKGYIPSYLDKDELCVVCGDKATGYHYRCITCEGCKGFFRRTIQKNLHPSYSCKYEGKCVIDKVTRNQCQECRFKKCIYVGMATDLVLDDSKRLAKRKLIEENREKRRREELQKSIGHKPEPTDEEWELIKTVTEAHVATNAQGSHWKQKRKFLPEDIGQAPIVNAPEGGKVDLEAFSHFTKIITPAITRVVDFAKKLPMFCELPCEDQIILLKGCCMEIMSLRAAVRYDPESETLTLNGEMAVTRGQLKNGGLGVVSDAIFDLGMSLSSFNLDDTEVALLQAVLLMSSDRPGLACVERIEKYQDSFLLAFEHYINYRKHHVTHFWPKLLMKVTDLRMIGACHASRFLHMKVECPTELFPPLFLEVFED
Summary of the method: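 TR-UAS-bla GripTite HEK 293 cells (2500/well, medium with 2% charcoal/dextran FBS) were treated in agonist mode for 18 h at 37 C, titrated. Beta-lactamase was read by CCF4 ratio after 2 h; normalized to 10 nM T3 (100%) and DMSO, Hill-fitted for EC50 and efficacy.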

[12] = qHTS assay for small molecule antagonists of retinoid X receptor alpha signaling (AID 588546; active means well fitted inhibition curve with a large enough effect in the signal ratio, with a control signal flat, not every such curve was filed as active; the % refers to the signal ratio;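 further: cells stimulated with 9-cis-retinoic acid as agonist; on the % scale 0 is the no-effect control and ±100 the full control effect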); conditions: HEK293T RXRa-UAS-bla, beta-lactamase ratio, antagonist mode; measured here: W530 green channel, cytotoxicity proxy
Summary of the method: (§1)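 Beta-lactamase reporter inhibition, read as CCF4 fluorescence ratio (ex 405, em 460/530 nm) after 2 h at RT. HEK293T UAS-bla cells, 2500/well, were stimulated with 9-cis-RA at 500 or 100 nM final alongside test compound for 18 h at 37 C.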

[13] = target: Retinoic acid receptor RXR-alpha (Homo sapiens) (UniProt P19793); assay: as above; conditions: HEK293T RXRa-UAS-bla, beta-lactamase ratio, antagonist mode
Retinoic acid receptor RXR-alpha (Homo sapiens), sequence (P19793 whole entry, looked up): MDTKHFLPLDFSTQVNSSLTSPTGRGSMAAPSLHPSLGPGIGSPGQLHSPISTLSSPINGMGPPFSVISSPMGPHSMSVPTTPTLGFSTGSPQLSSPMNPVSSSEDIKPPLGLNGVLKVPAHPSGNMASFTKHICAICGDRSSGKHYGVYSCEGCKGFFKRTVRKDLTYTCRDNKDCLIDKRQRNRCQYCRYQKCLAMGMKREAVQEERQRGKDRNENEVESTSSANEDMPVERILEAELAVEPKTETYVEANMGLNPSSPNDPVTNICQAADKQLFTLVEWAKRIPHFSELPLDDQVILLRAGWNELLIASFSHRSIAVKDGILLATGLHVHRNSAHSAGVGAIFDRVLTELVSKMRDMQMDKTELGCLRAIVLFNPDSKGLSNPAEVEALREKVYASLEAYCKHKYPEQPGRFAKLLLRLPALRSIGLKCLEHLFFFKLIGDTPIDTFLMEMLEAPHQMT
Summary of the method: as §1

[14] = qHTS assay for environmental chemicals that activate the Aryl hydrocarbon Receptor (AhR) signaling pathway (AID 651777); conditions: 1A2-DRE human hepatoma cells, luciferase, 24 h; activation: stronger effect = higher value; further: % of control where 0% means no effect; nearly all actives have a fitted effect of over 15% in size
Summary of the method: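 Human hepatoma 1A2-DRE cells stably carrying a DRE/CYP1A2 promoter–luciferase reporter, 1,200 cells/well, exposed to compound 24 hr at 37 C. Luciferase read by One-Glo luminescence after 30 min at room temperature; increased signal marks AhR activation.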

[15] = target: Peroxisome proliferator-activated receptor alpha (Homo sapiens) (UniProt Q07869); assay: qHTS assay for small molecule agonists of the peroxisome proliferator-activated receptor alpha (PPARalpha) signaling pathway (AID 651778); conditions: PathHunter PPARalpha complementation, chemiluminescence, 6 h; max response: stronger effect = higher value; further: % of control where 0% means no effect
Peroxisome proliferator-activated receptor alpha (Homo sapiens), sequence (Q07869 whole entry, looked up, the tested form may be a part): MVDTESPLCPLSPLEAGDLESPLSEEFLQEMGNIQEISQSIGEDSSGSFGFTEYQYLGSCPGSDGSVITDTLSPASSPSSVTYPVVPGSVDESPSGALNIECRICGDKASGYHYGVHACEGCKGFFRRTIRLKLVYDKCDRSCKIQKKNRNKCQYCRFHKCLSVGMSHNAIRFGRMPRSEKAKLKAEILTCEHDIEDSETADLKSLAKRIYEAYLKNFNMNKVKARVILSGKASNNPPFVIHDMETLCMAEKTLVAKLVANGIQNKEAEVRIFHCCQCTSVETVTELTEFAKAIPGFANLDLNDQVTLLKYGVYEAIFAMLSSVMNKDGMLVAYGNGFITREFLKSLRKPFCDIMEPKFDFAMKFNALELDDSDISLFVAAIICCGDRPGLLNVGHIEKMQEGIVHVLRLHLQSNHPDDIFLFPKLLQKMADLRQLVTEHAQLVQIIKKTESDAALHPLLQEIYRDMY
Summary of the method: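 Enzyme-fragment complementation assay in which ligand-bound PPARalpha translocates and forms an active enzyme that generates chemiluminescence. Cells were plated overnight, exposed to compound for 6 hr at 37 C, and then given detection reagent for 60 min at room temperature.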

[16] = qHTS assay for small molecule agonists of the antioxidant response element (ARE) signaling pathway measured by Nrf2-dependant transcriptional activity (AID 720636; active means well fitted curve in the direction sought with a large enough effect in the repeat runs; an effect the other way counts as inactive or inconclusive; further: % of control where 0% means no effect)
Summary of the method: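 ARE-luc HepG2 cells carrying an Nrf2-responsive luciferase reporter, in medium with 1% dialyzed FBS, exposed to compound for 16 hr at 37 C, 5% CO2. Luminescence read 30 min after ONE-Glo addition.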

[17] = qHTS assay for small molecule agonists of the antioxidant response element (ARE) signaling pathway measured by Nrf2-dependant transcriptional activity - cell viability counter screen (AID 720653; active means well fitted curve in the direction sought with a large enough effect in the repeat runs; an effect the other way counts as inactive or inconclusive; further: on the % scale 0 is the no-effect control and ±100 the full control effect); conditions: ARE-bla HepG2 viability, CellTiter-Glo ATP luminescence, 16 h; max response: stronger effect = lower value
Summary of the method: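 ARE-bla HepG2 cells treated with compounds for 16 h at 37C; this counter screen measures viability as intracellular ATP by CellTiter-Glo luminescence after 30 min at room temperature.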

[18] = qHTS assay for cell viability of HEK293 cells (AID 743288); conditions: ATP luminescence (CellTiter-Glo), 18 h; max response: stronger effect = lower value; further: on the % scale 0 is the no-effect control and ±100 the full control effect; nearly all actives have a fitted effect of over 50% in size
Summary of the method: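 HEK293 parental, 2,000 cells/well; ≥5 h pre-incubation 37 C; pintool compound addition; 18 h, 37 C; CellTiter-Glo 30 min RT; luminescence read.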

[19] = qHTS assay for cell viability of the p53RE-bla HCT-116 cell line (AID 743292); further: on the % scale 0 is the no-effect control and ±100 the full control effect; nearly all actives have a fitted effect of over 55% in size
Summary of the method: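 CellSensor p53RE-bla HCT-116 cells (4,000/well) pre-incubated 5 h at 37 C, then exposed to compounds in DMSO for 16 h at 37 C. Viability read as ATP content by CellTiter-Glo luminescence after 30 min at room temperature.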

[20] = target: Nuclear receptor subfamily 1 group I member 2 (Rattus norvegicus) (UniProt Q9R1A7); assay: qHTS assay for small molecule activators of the rat pregnane X receptor (rPXR) signaling pathway (AID 651751; call rule not given here; further: 0% is about no effect); conditions: rPXR reporter cells, luciferase (One-Glo), 24 h
Nuclear receptor subfamily 1 group I member 2 (Rattus norvegicus), sequence (Q9R1A7 whole entry, looked up): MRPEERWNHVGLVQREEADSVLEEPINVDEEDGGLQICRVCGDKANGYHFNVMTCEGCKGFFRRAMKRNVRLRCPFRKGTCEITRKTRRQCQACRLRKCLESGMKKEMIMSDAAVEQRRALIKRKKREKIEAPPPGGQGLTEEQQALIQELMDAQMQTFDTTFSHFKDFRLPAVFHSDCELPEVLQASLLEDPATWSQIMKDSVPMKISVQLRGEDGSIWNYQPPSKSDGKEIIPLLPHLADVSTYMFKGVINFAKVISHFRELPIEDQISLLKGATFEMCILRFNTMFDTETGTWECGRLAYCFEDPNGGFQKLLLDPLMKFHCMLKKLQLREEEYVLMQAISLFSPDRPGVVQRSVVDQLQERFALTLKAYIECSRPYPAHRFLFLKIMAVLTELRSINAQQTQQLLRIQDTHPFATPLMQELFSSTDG

[21] = measured here: PEO1 parental Z-AUC

O=C(O)[C@H]1OC(O)[C@H](O)[C@@H](O)[C@@H]1O (stereo partly specified)
inactive: Potency [1] | Potency [2]

C=C1/C(=C/C=C2\CCC[C@]3(C)[C@@H]([C@H](C)CC[C@@H](O)C(C)C)CC[C@@H]23)C[C@@H](O)C[C@@H]1O
active: Potency [2] 15.8 µM
inactive: Potency [1]

Cc1nccn1CCC(C(N)=O)(c1ccccc1)c1ccccc1
inactive: Potency [1] | Potency [2]

CCc1ccc(N(CC(C)C)S(=O)(=O)c2ccc(OCC3CCOCC3)c(CO)c2)cc1
-0.861: Z-AUC ([3]; measured here: PEO4 Z-AUC)
-0.28: Z-AUC [3, 21]
inactive: Potency [1] | Potency [2] | Z-AUC [3] -1.27

CONC(=O)c1ccccc1Nc1cc(Nc2cc(C)nn2C(C)C)ncc1Cl
0.188: Z-AUC [3, 21]
0.196: Z-AUC ([3]; measured here: PEO4 Z-AUC)
inactive: Potency [1] | Potency [2] | Z-AUC [3] 0.959

CC1CCC(C(C)C)C(OC(=O)c2ccccc2O)C1 (stereo unspecified)
inactive: Potency [1] | Potency [2] | activity, negative = inhibition ([4]; parasite line A) -1.98% | activity, negative = inhibition ([4]; parasite line B) 8.37%

C[C@H]1O[C@]2(CS1)CN1CCC2CC1
inactive: Potency [1] | Potency [2]

COc1ccc(-c2c(Cl)ncn2-c2ccc(S(N)(=O)=O)cc2)cc1F
inactive: Potency [1] | Potency [2]

O=C(O)c1ccccc1C(c1ccc(O)cc1)c1ccc(O)cc1
-15.7% and -6.86%: max response [12]
inactive: Potency [5] > 92 µM | Potency [6] > 92 µM | Potency [7] > 92 µM | Potency [8] > 92 µM | outcome [9] | outcome [11] | max response [13] 6.9% and 9.98% | activation [14] 2.69% and 0.36% | max response [15] 0.608% and -3.85% | Potency [16] | max response [17] -7.19% and 7.52% | max response [18] -11.1% and 2.2% | Potency [19] | Potency [1] | Potency [2] | max response [20] 0.601% and -3.77%
-8.41% and -22.6%: max response [10]

c1ccc2scnc2c1
-4.98%: max response [10]
inactive: Potency [5] > 92 µM | Potency [6] > 92 µM | Potency [7] > 92 µM | Potency [8] > 92 µM | outcome [9] | outcome [11] | max response [13] -2.82% | activation [14] -0.642% | max response [15] -3.74% | Potency [16] | max response [17] -3.11% | max response [18] 11.2% | Potency [19] | Potency [1] | Potency [2] | max response [20] -1.2%
-9.8%: max response [12]

CNC(=O)c1ccccc1Nc1nc(Nc2ccc3c(c2OC)CCC[C@H](N2CCN(CCO)CC2)C3)ncc1Cl
-0.58: Z-AUC ([3]; measured here: PEO4 Z-AUC)
-0.531: Z-AUC [3, 21]
inactive: Potency [1] | Potency [2] | Z-AUC [3] -0.709

Cc1c(N=C=O)cccc1N=C=O
-2.03% and -4.55%: max response [12]
-9.85% and -4.8%: max response [10]
inactive: Potency [5] > 92 µM | Potency [6] > 92 µM | Potency [7] > 92 µM | Potency [8] > 92 µM | outcome [9] | outcome [11] | max response [13] 6.11% and -21.4% | activation [14] 3.08% and 0.198% | max response [15] -4.58% and -0.661% | Potency [16] | max response [17] 0.551% and 0.668% | max response [18] 8.57% and -7.81% | Potency [19] | max response [20] -1.26% and -0.744%
